Data: PubChem BioAssay AID463173 (ICCB-Longwood Screening Facility, Harvard Medical School, 2010)
The campaign covered roughly 52,000 compounds. About 1,700 (3.3%) were called active. For the sample, actives were picked, then their nearest neighbours and some compounds at random. Unmarked numbers belong to inactive results. Cut-off read from the data, not from the text of the source: active = survival mostly below about 52% (no sharp cut-off); inactive = mostly above about 56%.

Tested on: Wild type
Assay: S. aureus survival, RN4220 and DeltatarO strains – OD600, teichoic acid synthesis inhibitors, primary screen (AID 463173)
Conditions: S. aureus RN4220 wild type/DeltatarO growth, OD600, 18 h, hits give low values, screened at 18.75 µg/mL (by protocol)

| SMILES | survival |
| --- | --- |
| Cc1cc(OC(C)C(=O)Nc2sc3c(c2C(N)=O)CCCC3)ccc1Cl (centres undefined) | 82% |
| CCCCN(C)C(=O)C1CCC(Cn2c(=O)[nH]c3ccsc3c2=O)CC1 (centres undefined) | -2% (active) |
| CC(=O)Nc1ccc(NS(=O)(=O)c2c(C(=O)N3CCCCCC3)c(C)n(C)c2C)cc1 | 65% |
| CCCN1CCc2nc(SCC(=O)Nc3ccc(C)c(Cl)c3)[nH]c(=O)c2C1 | 99% |
| COc1ccc(-c2cc(C(F)(F)F)nc(SCCC(=O)N3CCN(C)CC3)n2)cc1 | 108% |
| CC1CCN(S(=O)(=O)c2ccc3c(c2)N(CC(=O)N2CCN(c4ccccc4)CC2)C(=O)CO3)CC1 | 87% |
| Cc1ccc(Nc2c3c(nc4nc(-c5cccs5)nn24)CCCC3)cc1F | -3% (active) |
| O=C(NCc1ccc(F)cc1)C1CCCCN1S(=O)(=O)c1ccc(F)cc1 (centres undefined) | 0% (active) |
| CCc1ccc(OCC(=O)Nc2ccc3c(c2)c2ccccc2n3CC)cc1 | 69% |
| Cc1cc(C)cc(NC(=O)c2ccc3c(c2)nnn3C2CCCC2)c1 | 121% |
| CC(C)Oc1ccc(CNS(=O)(=O)c2cnc(N)nc2)cc1 | 111% |
| COc1ccc(N2CCN(C(=O)Cc3c(C(=O)O)c(C)cn3C)CC2)cc1 | 14% (active) |
| CCn1cc(C(=O)O)c(=O)c2cc(F)c(N3CCN(C(=O)c4ccccc4F)CC3)cc21 | 54% |
| O=S(=O)(c1ccc(Br)cc1)c1nnn2c1nc(NCc1ccc3c(c1)OCO3)c1sccc12 | 90% |
| CCOc1ccc(CCNC(=O)CS(=O)(=O)Cc2nc(-c3cccc(Cl)c3)oc2C)cc1 | 82% |
| COc1ccc(OCCn2c(NC(=O)c3ccc(OC)cc3)nc3ccccc32)cc1 | -13% (active) |
| Oc1ccc(NCc2ccc(OCc3ccccc3Cl)cc2)cc1 | -4% (active) |
| CCOC(=O)CC(N)c1ccc2c(c1)OCO2 (centres undefined) | 111% |
| Cc1ccnc(N2CCC(C(=O)NCc3ccc(F)cc3)CC2)n1 | 105% |
| COc1ccc(S(=O)(=O)c2c(C)c(NS(=O)(=O)c3ccccc3)cc(C)c2O)cc1 | 90% |
| CCCCOc1ccc(CNC(=O)c2cnc3sc(N4CCC(C)CC4)nn3c2=O)cc1 | 127% |
| O=C(COc1ccc(F)cc1)Nc1cccc(OCc2cc(=O)n3ccccc3n2)c1 | 73% |
| COC(=O)c1ccc(NC(=O)C(C)N2Cc3ccccc3C2=O)cc1 (centres undefined) | 53% |

| SMILES | survival |
| --- | --- |
| CCc1ccc(CNc2ncnc3onc(-c4ccc(Cl)cc4)c23)cc1 | 48% |
| CCOc1ccc(NS(=O)(=O)c2ccc3[nH]cc(C(=O)NC4CCCC4)c(=O)c3c2)cc1 | 55% |
| Cc1nc2c(C(=O)N(C)Cc3ccccc3)c[nH]n2c(=O)c1Cc1ccc(Cl)cc1 | 94% |
| COc1ccc2c(c1)CCc1c(C(=O)Nc3c(C)nn(Cc4ccc(C)cc4)c3C)noc1-2 | 16% (active) |
| CCOC(=O)c1c(S(=O)(=O)NCC(=O)Nc2cc(C)ccc2C)c(C)n(C)c1C | 66% |
| COc1cc(-c2nc(-c3ccccc3)c(-c3ccc(Br)cc3)[nH]2)cc(OC)c1O | 5% (active) |
| CC1CCN(C(=O)CSc2nc3ccccc3nc2Cc2ccccc2)CC1 | 73% |
| CC1Oc2ccccc2N(CC(=O)NCc2ccccc2)C1=O (centres undefined) | 105% |
| O=C(NCCCN1CCN(c2ccccc2)CC1)c1cc2c(s1)-c1ccccc1OC2 | 69% |
| COCCNC(=O)CN1C(=O)CCn2nc(-c3cn(C)c4ccccc34)cc21 | 64% |
| Cc1cc(NC(=O)c2cccs2)cc(-c2nc3cc(Cl)ccc3o2)c1O | 87% |
| O=C(c1ccco1)n1nc(-c2ccc(Cl)cc2)nc1NCc1ccc(F)cc1 | 70% |
| Cc1ccc(C2=NN(CC(=O)NCCCN(CC(C)C)CC(C)C)C(=O)CC2)cc1 | 84% |
| Cc1ccc(CNC(=O)CSc2c3c(nc4cc(Cl)ccc24)CCCC3)cc1 | 83% |
| O=C(CCc1cn(Cc2ccccc2F)c2ccccc12)NCc1ccc(Cl)cc1 | 81% |
| CCN(CC)C(=O)Cn1cc(/C=C(\C#N)C(N)=O)c2ccccc21 | 124% |
| COc1ccccc1CNC(=O)Cn1ncn2c(cc3sccc32)c1=O | 76% |
| COc1cccc(C2C=C(c3ccccc3)Nc3c(C(=O)Nc4ccccc4)cnn32)c1OC (centres undefined) | 64% |
| Cc1ccc(-c2nc(C)c(CCNS(=O)(=O)c3ccc(F)c(C(F)(F)F)c3)s2)cc1 | -6% (active) |
| O=c1c2ccccc2n(Cc2c(F)cccc2Cl)c(=O)n1CCc1ccccc1 | 83% |
| CCn1cc(S(=O)(=O)c2cccc(Cl)c2)c(=O)c2cc(F)c(N3CCC(C)CC3)cc21 | 57% |
| COc1ccc(CNS(=O)(=O)c2cnc(N)nc2)cc1 | -4% (active) |
| COc1ccc(C(=O)Oc2ccc(C(c3c(C)[nH][nH]c3=O)c3c(C)[nH][nH]c3=O)cc2OC)cc1 | 73% |

| SMILES | survival |
| --- | --- |
| Cc1ccc(Cl)cc1NC(=O)COCc1cc(-c2ccco2)on1 | 77% |
| c1ccc(CNc2nc3ccccc3c3nc(-c4ccccc4)nn23)cc1 | 67% |
| CCc1cccc(NCc2ccccc2-c2nnc(-c3ccccc3Cl)o2)c1 | 81% |
| Cc1ccc(OC(=O)c2cc(-c3ccccc3)nc3ccc(C)cc23)cc1 | 61% |
| Cc1ccc(CNC(=O)CSc2nc3n[nH]c(C)c3c(=N)n2-c2cccc(C)c2)cc1 | 133% |
| CCc1ccc(C(=O)c2cn(CC(=O)Nc3ccc4c(c3)OCO4)c3cc(OC)c(OC)cc3c2=O)cc1 | 107% |
| CC(=O)Nc1ccc(NC(=O)CSc2nc3ccccc3nc2N2CCC(C)CC2)cc1 | 80% |
| Cc1ccccc1CCNC(=O)c1cc2cc(S(=O)(=O)N3CCCCC3)ccc2n1C | -3% (active) |
| Cc1cccc(NC(=O)N2CCC(CN3CCCCCC3)CC2)c1C | 55% |
| CCCCNc1nc2c(c(=O)n(Cc3ccccc3)c(=O)n2C)n1C | 67% |
| Cc1c(Cl)cccc1-n1nc(C)c2c(C)cc(=O)n(CC(=O)N3CCCc4ccccc43)c21 | 71% |
| Cc1ccc(C(=O)Nc2ccc3c(c2)N(C)C(=O)c2ccccc2S3)cc1F | 72% |
| Cc1cc2ccccc2n1-c1ccc(C(=O)N2CCC(C(=O)NCc3ccc(Cl)cc3)CC2)s1 | 63% |
| CCc1ccc(CNC(=O)C2COc3ccccc3C2)cc1 (centres undefined) | 88% |
| CCCn1c(=O)c2sccc2n2c(CCCC(=O)N3CCN(c4ccc(OC)cc4)CC3)nnc12 | 99% |
| CS(=O)(=O)N(CC(=O)N1CCCC1)c1cccc(Cl)c1Cl | 97% |
| CCC(=O)N1CCc2cc(Br)cc(S(=O)(=O)N3CCN(c4ccccc4OC)CC3)c21 | 72% |
| COc1ccccc1CCNC(=O)c1cccn1-c1nnc(N2CCCCC2)s1 | 87% |
| Cc1cccc(CS(=O)(=O)c2ncc(Cl)c(C(=O)Nc3nc4ccc(F)cc4s3)n2)c1 | 7% (active) |
| CN(C(=O)CSc1nc2ccccc2n1Cc1cccc(C(F)(F)F)c1)c1ccccc1 | 87% |
| O=C(COc1ccccc1)OCc1cc(=O)n2nc(-c3cccs3)sc2n1 | 75% |
| COc1ccc(NC(=O)CCS(=O)(=O)c2nc(-c3cccs3)cc(C(F)(F)F)n2)cc1OC | 100% |
| Cc1ccc2oc(=O)c3cc(C(=O)Nc4ccc(F)cc4F)sc3c2c1 | 80% |

| SMILES | survival |
| --- | --- |
| COCCCN1C(=O)c2[nH]nc(-c3cc(C)ccc3O)c2C1c1ccc(F)cc1 (centres undefined) | 92% |
| CCN1CCN(C(=O)Cn2ncc3c4ccccc4n(Cc4c(C)cc(C)cc4C)c3c2=O)CC1 | 126% |
| Cc1c(Cl)cccc1-c1ccc(C(=O)Nc2ccc(F)cc2)o1 | -1% (active) |
| COc1ccc(OC)c(NC(=O)c2cc(S(=O)(=O)NCCc3ccc(Cl)cc3)ccc2F)c1 | 79% |
| O=S(=O)(c1ccc(Br)cc1)N1CCn2cccc2C1c1ccc(Br)cc1 (centres undefined) | 65% |
| COc1cccc(/C=N/c2nc3ccccc3n2C)c1O | 106% |
| COc1ccc(OCC(=O)NCCO)cc1 | 116% |
| O=C(Cn1c(=O)nc(-c2ccccc2)c2cc(Cl)ccc21)NCCc1ccccc1 | 69% |
| COc1ccc(N(C)C(=O)c2cc3c(s2)-c2ccccc2OC3)cc1 | 13% (active) |
| COc1ccccc1CNC(=O)C1CCN(S(=O)(=O)c2cn(C)cn2)CC1 | -3% (active) |
| COc1cc(OC)c(N(C)C(=O)c2cc3c(s2)-c2ccccc2OC3)cc1Cl | 73% |
| Cc1ccc(NC(=O)C(Cc2ccccc2)n2cccc2)cc1C (centres undefined) | 13% (active) |
| CCSc1nc(NC(C)=O)nn1C(C)=O | 103% |
| COc1ccc(N2CC3=C(C2=O)C(c2ccc(O)c(OC)c2)NC(=O)N3C)cc1 (centres undefined) | 71% |
| Fc1ccc(CNc2nc(-c3ccccc3)cc(C(F)(F)F)n2)cc1 | -3% (active) |
| Cc1cc(Br)ccc1NC(=O)C1CCN(S(=O)(=O)c2ccc(Br)s2)CC1 | 70% |
| COc1cccc(CNC(=O)CSc2n[nH]c(-c3ccccc3Cl)n2)c1 | 75% |
| Cc1ccc(C)c(Oc2nc3c(c(=O)n(C)c(=O)n3C)n2Cc2ccccc2)c1 | 73% |
| Cc1scc(-c2ccccc2)[n+]1CCO | 109% |
| Cc1ccccc1C(=O)Oc1c(Sc2ccccc2)c(C)nn1C(C)(C)C | 50% |
